Bioassay records as filed in PubChem.
RGS16-Gao: modulates binding between human RGS16 and Galphao; bead-based flow cytometry RGS16-Galphao binding, fluorescence; actives lie on both sides; AID 1441; binding response (% of control), % at 10 µM; 220,000 tested, 0.38% active;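 also: Galphao activated by GDP with aluminum fluoride before binding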
GSH bead fluor: GSH bead compound fluorescence profile; GSH beads flow cytometry, compound fluorescence 488/530 nm; active compounds read high; 190,000 tested, 0.25% active; fluorescence (KMESF) at 10 µM; in the data active = fluorescence above about 89;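 also: glutathione beads carrying GST-tagged Bcl family fusion proteins plus one bare bead set; values are compound well signal with DMSO vehicle wells as background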
RGS8-Gao: human RGS8-Galphao interaction regulation; P09471; multiplexed bead flow cytometry, RGS8-Galphao binding; actives lie on both sides; response (percent of control binding), % at 10 µM; 220,000 tested, 0.34% active; in the data active = response below about 60% or above about 140%; inactive = in between;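 also: Galphao activated as the GDP aluminium fluoride complex binding bead-coupled RGS8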
Target sequence (P09471 whole entry, looked up): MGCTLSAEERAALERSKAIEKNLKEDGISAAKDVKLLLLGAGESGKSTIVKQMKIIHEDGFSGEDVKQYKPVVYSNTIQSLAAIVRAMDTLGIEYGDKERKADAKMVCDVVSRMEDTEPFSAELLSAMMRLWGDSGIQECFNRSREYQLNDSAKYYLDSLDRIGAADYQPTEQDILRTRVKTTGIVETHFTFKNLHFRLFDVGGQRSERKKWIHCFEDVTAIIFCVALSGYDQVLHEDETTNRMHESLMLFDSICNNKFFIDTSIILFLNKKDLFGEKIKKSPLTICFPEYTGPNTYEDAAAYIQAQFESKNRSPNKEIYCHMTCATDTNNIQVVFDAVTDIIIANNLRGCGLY
RGS4-Gao reg: modulates binding of RGS4 to human Galphao. P09471. Multiplexed bead flow cytometry; actives lie on both sides. binding response (% of control), % at 10 µM. 220,000 tested, 0.33% active. AID 1415; in the data active = binding response below about 49% or above about 150%; inactive = in between;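 also: fluorescent Galphao activated with aluminum fluoride binding bead-coupled RGS4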
RGS7-Gao reg: human RGS7-Galphao interaction regulation | P09471 | Multiplexed bead flow cytometry, RGS7-Galphao binding; actives lie on both sides | binding response (% of control), % at 10 µM | 220,000 tested, 0.35% active | AID 1439; in the data active = binding response below about 49% or above about 150%; inconclusive = no clear call, values can overlap the other calls; inactive = in between;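 also: fluorescent Galphao held in activated GDP-AlF4 state binding bead-coupled RGS7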
Avidin fluor: compound fluoresces at 488/530 nm on avidin beads; compound fluorescence 488/530 nm, flow cytometry; active compounds read high; fluorescence (KMESF) at 10 µM; 220,000 tested, 0.38% active; AID 1775; in the data active = fluorescence above about 47
RGS4-Gao HTS: regulators of human RGS4-Galphao interaction | shares compounds with RGS16-Gao | multiplexed bead flow cytometry, RGS–Galpha-o binding | RGS4–Galpha-o binding response, % at 10 µM | 1,600 tested, 99% active | AID 1504;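 also: fluorescently labeled Galpha-o bound to GDP with aluminium fluoride binding biotinylated RGS beads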
Biotin-avidin: counter-screen: compounds disrupting biotin binding to avidin beads. 1,700 tested, under 10 active. streptavidin beads, fluorescein-biotin binding, flow cytometry. shares compounds with RGS16-Gao. inhibition, % at 10 µM;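 active = inhibition above 50%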;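 also: median green fluorescence of gated singlet beads compared with DMSO control wells; 0% = DMSO wells and 100% = complete loss of bead fluorescence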
RGS8-Gao confirm: confirmation of regulators of human RGS8-Galphao interaction. shares compounds with RGS16-Gao. bead-based flow cytometry RGS8-Galphao binding, fluorescence; actives lie on both sides. binding response (% of control), % at 10 µM. 1,700 tested, 3% active. AID 1836; in the data active = binding response below about 72% or above about 130%; inactive = in between;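 also: Galphao activated as GDP AlF4 complex before binding bead RGS8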
RGS7-Gao single: confirmation of regulators of human RGS7-Galphao interaction; response (percent of control binding), % at 10 µM; shares compounds with RGS16-Gao; bead-based flow cytometry RGS7-Galphao binding; actives lie on both sides; 1,700 tested, 7.8% active; AID 1837; in the data active = response below about 75% or above about 130%; inactive = in between;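 also: fluorescent Galphao activated with GDP and aluminum fluoride binding bead-coupled RGS7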
RGS16-Gao single: confirmation of regulators of human RGS16-Galphao interaction; shares compounds with RGS16-Gao; bead-based flow cytometry, RGS16-Galphao binding; actives lie on both sides; response (% of control binding), % at 10 µM; 1,700 tested, 4% active; AID 1838; in the data active = response below about 74% or above about 130%; inactive = in between;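 also: Galphao activated as the GDP aluminium fluoride complex binding bead-coupled RGS16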
RGS4-Gao single: RGS4-Galphao interaction regulation, single point confirmation; shares compounds with RGS16-Gao; RGS4-Galphao binding, multiplexed bead flow cytometry; actives lie on both sides; binding response (% of control), % at 10 µM; 1,700 tested, 4% active; AID 1840; in the data active = binding response below about 74% or above about 130%; inactive = in between
RGS19-Gao single: confirmation of regulators of human RGS19-Galphao interaction. shares compounds with RGS16-Gao. bead-based flow cytometry RGS19-Galphao binding; actives lie on both sides. response (percent of control binding), % at 10 µM. 1,700 tested, 5% active. AID 1841; in the data active = response below about 50% or above about 160%; inactive = in between;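 also: 100% = no compound control and 0% = blank background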
Target sequence (P09471 whole entry, looked up): as above
Target sequence (P49795 whole entry, looked up): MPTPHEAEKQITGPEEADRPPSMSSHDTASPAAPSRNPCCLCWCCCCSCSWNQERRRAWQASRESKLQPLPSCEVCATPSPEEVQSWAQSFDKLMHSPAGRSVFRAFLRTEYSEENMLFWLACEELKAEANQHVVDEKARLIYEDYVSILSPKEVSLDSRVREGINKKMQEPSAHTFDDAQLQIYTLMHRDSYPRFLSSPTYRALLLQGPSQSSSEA
* = called active by the depositor; ? = inconclusive; nt = not tested or not shown; + = active, no number; [ ] = remark or other dose. Shown are actives, neighbours in structure and some others; about 1.2% of the full set was active somewhere. Unless noted, no rule for the calls is given here.

SMILES | RGS16-Gao | GSH bead fluor | RGS8-Gao | RGS4-Gao reg | RGS7-Gao reg | Avidin fluor | RGS4-Gao HTS | Biotin-avidin | RGS8-Gao confirm | RGS7-Gao single | RGS16-Gao single | RGS4-Gao single | RGS19-Gao single
COc1cccc(/C=N/NC(=O)c2ccc(=O)n(C)c2)c1OC | 101 | 11 | 103 | 102 | 105 | 12 | nt | nt | nt | nt | nt | nt | nt
COC(=O)c1ccc(Cl)c(NC(=O)NC23CC4CC(CC(C4)C2)C3)c1 | 99 | 18 | 99 | 99 | 103 | 12 | nt | nt | nt | nt | nt | nt | nt
Nc1cccc(CCc2nc3cc4ccccc4cc3[nH]2)c1 | 8.6* | 8 | 70 | 89 | 83 | 6 | 89* | -1 | 98 | 93 | 94 | 97 | 108
Cc1sc(N)c(C(=O)c2ccccc2)c1C | 113 | 10 | 87 | 126 | 253*[activator] | 248* | 126* | 1 | 90 | 97 | 88 | 94 | 77
Cc1ccc([N+](=O)[O-])cc1NC(=O)Cc1ccc(F)cc1 | nt | 11 | nt | nt | nt | nt | nt | 1 | 99 | 102 | 102 | 102 | 99
Cc1nc2ccccc2c(=O)n1NC(=O)c1cccnc1Cl | 97 | 11 | 101 | 101 | 96 | 6 | nt | nt | nt | nt | nt | nt | nt
CNC(=O)CN(C)S(=O)(=O)c1ccc(OC)c(Cl)c1 | 17* | 30 | 16* | 25* | 19* | 0 | nt | -1 | 99 | 87 | 99 | 97 | 81
O=C(NC1(C(F)(F)F)NC(=O)N(Cc2cccnc2)C1=O)c1ccccc1 (stereo unspecified) | 39 | 28 | 52* | 46* | 42* | 2 | nt | 0 | 99 | 104 | 103 | 102 | 97
Cc1ccc(C(=O)N/N=C2\SCC(=O)N2c2cc(C)ccc2C)cc1 | 22* | 47 | 74 | 81 | 83 | 3 | 81* | -2 | 109 | 107 | 108 | 106 | 108
Cc1cccc(Nc2nnc(SCC(=O)c3ccc(Br)s3)s2)c1C | 105 | 11 | 103 | 104 | 104 | 15 | nt | nt | nt | nt | nt | nt | nt
CCCCN(CC)Cc1ccc(CNC(=O)Nc2ccc(Cl)cc2)o1 | 103 | 16 | 104 | 103 | 103 | 5 | nt | nt | nt | nt | nt | nt | nt
CCCn1nc(C(=O)Oc2ccc3c(C)cc(=O)oc3c2)c2ccccc2c1=O | 96 | 5 | 100 | 102 | 106 | 2 | nt | nt | nt | nt | nt | nt | nt
Cc1ccc(C2=NN3C(=O)c4ccccc4C3C2)cc1 (stereo unspecified) | 40 | nt | 64 | 26* | ? | 1 | nt | -2 | 102 | 98 | 102 | 101 | 113
CC(=O)Nc1ccc(Cc2nc3c([nH]2)c(=O)n(C)c(=O)n3C)cc1 | 1.1* | nt | 20* | -0.7* | ? | -1 | nt | 1 | 99 | 99 | 101 | 98 | 103
CC1CCCC(C)N1C(=O)c1cccc2c1-c1ccccc1/C2=N/O (stereo unspecified) | 109 | 12 | 101 | 110 | 166*[activator] | 143* | 110* | 0 | 97 | 98 | 99 | 98 | 101
CC(C(=O)N1CCCCCC1)c1ccc([N+](=O)[O-])cc1 (stereo unspecified) | 100 | 20 | 103 | 103 | 110 | 7 | nt | nt | nt | nt | nt | nt | nt
OCCN(Cc1ccccc1)Cc1ccc(C(F)(F)F)cc1 | 102 | 25 | 100 | 102 | 98 | 25 | nt | nt | nt | nt | nt | nt | nt
CC[n+]1c(/C=C2\C=C(C)CC(C)(C)C2)sc2ccccc21 | 91 | 29 | 94 | 98 | 105 | 11 | nt | nt | nt | nt | nt | nt | nt
CC1(C)CC2c3cccc(C(=O)O)c3C(=O)N2c2c1ccc1ccccc21 (stereo unspecified) | 135 | 12 | 113 | 104 | 100 | 3 | nt | nt | nt | nt | nt | nt | nt
COc1cc(/C=N/NC(=O)Cn2ccc(C(F)(F)F)n2)cc(OC)c1OC | 14* | 14 | 20* | 31* | 23* | 2 | nt | 0 | 104 | 98 | 105 | 100 | 94
COc1ccc([N+](=O)[O-])c(OC)c1C(=O)Nc1ccc(F)cc1F | 101 | nt | 103 | 101 | ? | 3 | nt | nt | nt | nt | nt | nt | nt
COc1cccc(N/C=C/C(=O)c2ccc(Cl)cc2)c1 | 66 | 6 | 82 | 89 | 95 | 1 | nt | nt | nt | nt | nt | nt | nt
COc1ccc(NC(=O)CN2CCN(CC(=O)Nc3ccc4c(c3)OCO4)CC2)cc1 | 99 | 35 | 98 | 94 | 96 | 4 | nt | nt | nt | nt | nt | nt | nt
Cc1cc(N2CCN(C)CC2)ccc1NC(=O)c1cccc(S(=O)(=O)N2CCc3ccccc3C2)c1 | 98 | 13 | 101 | 101 | 96 | 8 | nt | nt | nt | nt | nt | nt | nt
O=C(CSC1=NCCS1)Nc1ccnc2ccccc12 | 153 | 30 | 109 | 101 | 99 | 8 | nt | nt | nt | nt | nt | nt | nt
SMILES | RGS16-Gao | GSH bead fluor | RGS8-Gao | RGS4-Gao reg | RGS7-Gao reg | Avidin fluor | RGS4-Gao HTS | Biotin-avidin | RGS8-Gao confirm | RGS7-Gao single | RGS16-Gao single | RGS4-Gao single | RGS19-Gao single
COc1ccc(N2CCN(C(CNC(=O)OCc3ccccc3)c3ccco3)CC2)cc1 (stereo unspecified) | 189*[activator] | 17 | 124 | 104 | 106 | 13 | 104* | 3 | 103 | 99 | 101 | 100 | 98
Cc1ccc(-n2c3c(c(=O)[nH]c2=O)C(NS(=O)(=O)c2ccc(Cl)cc2)(C(F)(F)F)C(=O)N3)cc1 (stereo unspecified) | 99 | 11 | 100 | 101 | 101 | 10 | nt | nt | nt | nt | nt | nt | nt
COC(=O)c1ccc(/C=C(\C#N)c2ccccn2)cc1 | 97 | 13 | 98 | 100 | 98 | 8 | nt | nt | nt | nt | nt | nt | nt
CCOC(=O)CSc1nc2ccccc2c(=O)n1CC1CCCO1 (stereo unspecified) | 7 | 15 | 57* | 71 | 72 | 4 | 71* | 0 | 101 | 100 | 100 | 101 | 95
Cn1c(N)c(C(=O)COc2ccc(C#N)cc2)c(=O)n(C)c1=O | 100 | 16 | 99 | 99 | ? | 13 | nt | nt | nt | nt | nt | nt | nt
O=C(Cc1ccccc1)N/N=C/c1cccs1 | 102 | 25 | 103 | 104 | 106 | 4 | nt | nt | nt | nt | nt | nt | nt
